This is a sample that favours compounds with a hit; in the whole collection about 1.3% have one here.
GRP78 ERSR act = inducers of ER stress response in human glioma cells | U87-MG GRP78 promoter luciferase reporter, 16 h | Potency, µM, without a hit: at the highest dose activation, usual class: activators | actives 0.02% (n = 420,000) | AID 602332; also: potency is read from the fitted curve at half-maximal effect; series mostly up to about 76 µM; % of control where 0% means no effect; nearly all actives have a fitted effect of over 35% in size
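ERSR induction read as luciferase luminescence (Bright-Glo, 10 min at room temperature) in stably transfected human U87-MG glioma cells exposed to compounds for 16 h, using GRP78 as sensor.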
Vif-APOBEC3G blk = blocks the Vif interaction with human APOBEC3G; HeLa A3G-eYFP + Vif (tagged APOBEC3G with the HIV-1 protein that degrades it), YFP fluorescence, overnight; Potency, µM (highest dose often 46.1 µM), without a hit: at the top dose activity, negative = active, most hits filed as inhibitors; actives 0.076% (n = 410,000); also: potency is read from the fitted curve at half-maximal effect; % is scaled to controls: 0 for no effect and ±100 for the full control effect; nearly all actives have a fitted effect of over 60% in size
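HeLa cells stably expressing Vif and C-terminally eYFP-tagged A3G, seeded overnight at 37 deg C, then exposed to compound by pintool overnight at 37 deg C. Rise in yellow fluorescence (Ex 488/Em 500-530, Acumen) marks blocked Vif-driven A3G degradation.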
TRPML1 agonist = human mucolipin-1 channel agonism | Q9GZU1 | TRPML1-expressing cells, Ca2+ dye fluorescence, FDSS | activation, % (no concentration beside the values) | actives 0.12% (n = 410,000); in the data active = activation above about 50%; inconclusive = mostly about 30% to 49%; also: 0% is about no effect
Target sequence (Q9GZU1 whole entry, looked up): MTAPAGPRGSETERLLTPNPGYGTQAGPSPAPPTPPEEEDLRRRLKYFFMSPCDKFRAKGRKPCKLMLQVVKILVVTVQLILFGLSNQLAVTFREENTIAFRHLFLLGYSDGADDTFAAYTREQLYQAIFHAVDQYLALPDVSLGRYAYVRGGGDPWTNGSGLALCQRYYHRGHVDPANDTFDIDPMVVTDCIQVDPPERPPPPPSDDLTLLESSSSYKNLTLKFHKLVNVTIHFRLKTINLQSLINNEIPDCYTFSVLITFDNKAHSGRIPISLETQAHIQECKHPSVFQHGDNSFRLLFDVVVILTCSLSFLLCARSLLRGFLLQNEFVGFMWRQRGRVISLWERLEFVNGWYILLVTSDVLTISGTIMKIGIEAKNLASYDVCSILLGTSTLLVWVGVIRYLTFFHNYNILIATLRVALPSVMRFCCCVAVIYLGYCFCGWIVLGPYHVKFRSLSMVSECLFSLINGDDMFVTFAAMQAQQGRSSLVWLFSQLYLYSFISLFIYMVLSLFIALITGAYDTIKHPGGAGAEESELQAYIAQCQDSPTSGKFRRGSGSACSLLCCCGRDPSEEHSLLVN
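Cells: TRPML1-DL, 1X Tet inducer, ~16 h at 37 degrees C/5% CO2. Dye: ABD Ca8 no-wash + quencher, 45-90 min RT. Read: 10 s baseline, compound add, 110 s agonist phase; 54-4 EC80 (4uM final), 110 s antagonist phase.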
ALOX12 inh = ALOX12 (human) lipoxygenase inhibition | P18054 | purified 12hLO, xylenol orange hydroperoxide absorbance | Potency, µM (top dose mostly 108 µM), for the others: at the top dose activity change, negative = inhibition, usual class: inhibitors | actives 1.1% (n = 580,000); also: potency is read from the fitted curve at half-maximal effect; % is scaled to controls: 0 for no effect and ±100 for the full control effect
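Purified human 12hLO at 150 nM in 25 mM Hepes, 0.01% Triton X-100, pH 7.0, preincubated 15 min at room temperature with compound. Reaction started with 40 uM arachidonic acid, 30 min at room temperature. Hydroperoxide measured by Fe-xylenol orange, 573/405 nm absorbance ratio.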
Vif-A3F inh = blocks the Vif interaction with APOBEC3F; HeLa A3F-eYFP + Vif (tagged APOBEC3F with the HIV-1 protein that degrades it), YFP fluorescence increase; Potency, µM (top dose mostly 46.1 µM), inactives show at the highest dose activity, negative = active; actives 0.2% (n = 390,000); also: potency is read from the fitted curve at half-maximal effect; % of control where 0% means no effect; nearly all actives have a fitted effect of over 65% in size
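HeLa cells stably expressing A3F-eYFP plus Vif, plated and incubated overnight at 37 deg C, then exposed to compounds overnight at 37 deg C. Blocked degradation read as raised yellow fluorescence (Ex 488/Em 500-530).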
TRPML1 inh = human mucolipin-1 channel inhibition; actives 0.02% (n = 390,000); activity change, negative = inhibition, % (concentration not given with the values); AID 624415; Q9GZU1; TRPML1-inducible cells, Ca2+ dye fluorescence, FDSS; stronger effect = lower value; inhibition of EC80 agonist-evoked calcium signal; in the data active = activity change below about -50%; inconclusive = between about -30% and that limit;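 also: stimulus is agonist 54-4 at its EC80 concentration; % is scaled to controls: 0 for no effect and ±100 for the full control effect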
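Calcium fluorescence in TRPML1-DL cells induced overnight with Tet: a 110 s read after compound pin addition, then a 110 s antagonist read after challenge with 54-4 at 4 uM final (EC80).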
Numbers without * were called inactive; ? = inconclusive; . = no result given; [ ] = another dose, or the depositor's remark. Unless noted, calls follow the shape of the dose curve; as a rule, active = well fitted curve in the direction sought with a large enough effect; inconclusive = small, poorly fitted or top-dose-only effect, or another doubt; inactive = no such curve, though single readings can be large; an effect the other way counts as inactive or inconclusive.

SMILES	GRP78 ERSR act	Vif-APOBEC3G blk	TRPML1 agonist	ALOX12 inh	Vif-A3F inh	TRPML1 inh
CC(CCN1CCC(CN2C(=S)NCC2Cc2ccccc2)CC1)c1ccccc1 (stereo not drawn)	-2.0%	1.0%	-0.5	?	0.1%	-6.9
COC(=O)C1=C(C)N(Cc2ccc(Cl)cc2)C(=S)NC1c1ccc(Cl)cc1 (stereo not drawn)	.	.	.	31.6µM*	.	.
CC(C)CN1C(=O)/C(=C/c2cccs2)NC1=S	-3.6%	-1.9%	-0.5	?	-6.2%	3.3
Cc1nn(-c2ccccc2)c(Cl)c1/C=C1\SC(=S)NC1=O	3.6%	-2.1%	0.7	25.1µM*	-0.1%	-13.0
C/C(=N\Nc1c(F)c(F)c(Br)c(F)c1F)c1ccncc1	0.4%	-9.9%	0.7	77.5%	2.9%	35.9
CC(C)c1cc(C(C)C)c(CC(=O)NS(=O)(=O)Oc2c(C(C)C)cccc2C(C)C)c(C(C)C)c1	.	.	.	24.3µM*	.	.
CCOc1ccccc1-n1c(=S)sc2c(=O)n(-c3ccc(C)cc3)c(=S)[nH]c21	-2.0%	3.1%	66.3*	?	0.6%	?
Cc1cc(C)cc(-n2c(C)cc(C(=S)N3CCOCC3)c2C)c1	0.7%	-0.5%	-0.2	-29.0%	-4.2%	13.4
CCOC(=O)c1cc(-c2ccccc2)sc1NC(=S)Nc1cc(C)ccn1	-3.4%	1.1%	-1.2	?	8.91µM*	-18.8
CN(C)N1C(N)=C(C#N)C(c2ccsc2)C2=C1CC(C)(C)CC2=O (stereo not drawn)	-3.4%	0.2%	-0.7	-5.5%	-5.9%	-29.3
CCCn1c(C2CCCN2c2nc(-c3cccc(Br)c3)cs2)nc2ccccc21 (stereo not drawn)	-3.3%	-3.4%	-0.1	1.3%	10µM*	9.1
CCCCCC/C=N/NC(=O)c1cccc2ccccc12	.	.	.	-3.3%	.	.
COc1ccc(C2=C(O)C(=O)N(CCc3ccccc3)C2c2ccc(C(=O)O)cc2)cc1 (stereo not drawn)	.	.	.	17.8µM*	.	.
Nc1nccnc1C(=O)Nc1cccc(OCc2ccccn2)c1	.	.	.	3.0%	.	.
Cc1ccc(C(=O)C2=C(O)C(=O)N(Cc3ccco3)C2c2cccc(Cl)c2)o1 (stereo not drawn)	-3.7%	0.1%	1.6	25.1µM*	-3.5%	1.5
O=[N+]([O-])c1cc2cccnc2c2ncccc12	-5.1%	-21.1%	0.8	?	?	17.1
Cc1ccc(NCCC(=O)c2cc3ccccc3o2)cc1Br	.	.	.	35.5µM*	.	.
O=C1C=C(c2cccc(Cl)c2O)C[C@@H](c2ccc3c(c2)OCO3)C1	-3.6%	-8.9%	2.6	?	-3.2%	-2.0
FC(F)(F)c1ccc2nc([C@H]3CCN(Cc4ccc(Cl)cc4)C3)[nH]c2c1	.	.	.	31.6µM*	.	.
Cc1ccccc1NC(=O)COC(=O)/C=C/c1cccc2cccnc12	.	.	.	-0.6%	.	.
COc1cc(/C=C(/C#N)c2nc3ccccc3[nH]2)ccc1OCC(=O)Nc1ccccc1C(C)C	10.6%	-14.1%	1.8	7.5%	10µM*	?
NNc1c(F)c(F)c(Br)c(F)c1F	.	.	.	12.6µM*	.	.
Cc1ccc(C(=O)/C=C/c2ccc(-c3ccccc3)cc2)cc1[N+](=O)[O-]	.	.	.	-26.2%	.	.
CC(NC(=S)Nc1cccc(C(F)(F)F)c1)C(C)(C)C (stereo not drawn)	-1.8%	0.6%	0.1	?	31.6µM*	-2.9
COc1ccc(S(=O)(=O)Oc2ccc3ccc(=O)oc3c2)cc1OC	.	.	.	0.1%	.	.
SMILES	GRP78 ERSR act	Vif-APOBEC3G blk	TRPML1 agonist	ALOX12 inh	Vif-A3F inh	TRPML1 inh
C[C@@](N)(C(=O)O)c1ccc(P(=O)(O)O)cc1	2.2%	.	.	12.6µM*	.	.
COc1ccc(C(=O)/C=C/c2ccc(N(C)C)cc2)c(OC)c1	4.0%	?	128.4*	0.0%	?	-20.4
COc1cc(/C=C(\CC(=O)O)c2nc3ccccc3s2)ccc1OCC(=O)Nc1ccccc1F	-0.1%	-0.1%	-0.7	?	5.8%	40.9
CCOC(=O)C1=C(CN2CCN(C(=O)OCC)CC2)NC(=O)NC1c1cccc(OC)c1OC (stereo not drawn)	.	.	.	-11.9%	.	.
NC(=S)N/N=C/c1ccc(-c2cc(Cl)ccc2Cl)o1	1.1%	-13.2%	3.2	22.4µM*	-12.4%	27.0
O=C(O)c1cccc(NC(=S)N/N=C/c2ccccc2OCc2cccc(Br)c2)c1	5.0%	-21.7%	1.8	28.2µM*	5.1%	-5.9
CCOc1cc(CNc2ccc3c(c2)CCC3)ccc1O	-4.3%	-5.7%	-0.8	-16.9%	.	8.4
CCCCCNC(=O)C(c1ccncc1)n1c(=O)c(-c2ccco2)nc2ccccc21 (stereo not drawn)	.	.	.	-27.3%	.	.
CCOc1ccc(-c2cc(C(=O)NCCCOC)c3ccccc3n2)cc1	.	.	.	-7.7%	.	.
CSc1ccc(C2C(C(=O)c3ccco3)=C(O)C(=O)N2c2nnc(SC)s2)cc1 (stereo not drawn)	0.5%	-11.1%	7.6	39.8µM*	?	9.8
COc1cccc(NC(=O)CSC2=C(C#N)C(c3ccc(C(C)C)cc3)C3=C(CCCC3=O)N2)c1 (stereo not drawn)	.	.	.	51.2%	.	.
CCN(CC)C(=S)SCc1csc(-c2ccc(C)cc2)n1	.	.	.	30.2%	.	.
NC(=S)c1ccc(S(N)(=O)=O)cc1	.	.	.	3.16µM*	.	.
C=CCn1c(-c2ccc3ncccc3c2)n[nH]c1=S	-3.7%	-7.7%	0.6	28.2µM*	0.1%	-2.3
CCOc1ccc(CCNC(=O)c2cc3cc4cc(OC)ccc4nc3s2)cc1OCC	-0.1%	-7.2%	0.8	-20.6%	-5.7%	-15.5
CCN=c1scc(C)n1/N=C/c1cc(Br)c(O)c(Br)c1	9.8%	-2.4%	0.4	25.1µM*	4.0%	-2.7
CC(SC1=NS(=O)(=O)c2ccccc21)C(=O)O (stereo not drawn)	-4.1%	3.7%	-0.9	0.708µM*	.	.
COc1ccc(-c2n[nH]c(=S)n2-c2cc(OC)ccc2OC)cc1	-1.5%	-29.5%	0.0	?	1.6%	-5.0
Cc1oc(-c2ccccc2)nc1CC(=O)Nc1ccccc1F	.	.	.	7.6%	.	.
Cc1ccc(NC(=O)CSc2nc3cc([N+](=O)[O-])ccc3o2)cc1C	.	.	.	39.8µM*	.	.
C#CCOc1ccc(/C=C2/C(=O)ON=C2C)cc1Br	-0.7%	0.7%	0.8	9.6%	3.8%	-2.4
O=C(c1cccc(Br)c1)N1CCN(c2cc(-c3ccc(Cl)cc3)[nH]n2)CC1	.	.	.	0.5%	.	.
O=C1c2ccccc2C(=O)N1SC1CCCCC1	-9.1%	1.4%	1.0	15.8µM*	-1.8%	16.2
NC(=S)N/N=C/c1ccc(-c2ccc([N+](=O)[O-])cc2)o1	8.3%	-5.9%	1.3	31.6µM*	?	-3.2
CC/C(C)=N/Nc1cccc([N+](=O)[O-])c1	0.7%	-12.1%	1.3	1.12µM*	0.2%	-5.4
CCOC(=O)c1cnc2c(Cl)c(Cl)ccc2c1NCCN1CCOCC1	-7.6%	0.1%	-0.7	16.4%	5.1%	-8.4
